Legend:
Assay in all cases: protein binding microarray; high values mean tight binding
Conditions in all cases: dsDNA, one strand shown
RELARELA (p65 homodimer) = RELARELA (p65 homodimer) (Homo sapiens, UniProt Q04206 1-307)
p50p50 homodimer = p50p50 homodimer (Homo sapiens, UniProt P19838 7-356)
p52p52 homodimer = biological target: T1, p52p52 homodimer (Homo sapiens, UniProt Q00653 4-332)
T1 sequence: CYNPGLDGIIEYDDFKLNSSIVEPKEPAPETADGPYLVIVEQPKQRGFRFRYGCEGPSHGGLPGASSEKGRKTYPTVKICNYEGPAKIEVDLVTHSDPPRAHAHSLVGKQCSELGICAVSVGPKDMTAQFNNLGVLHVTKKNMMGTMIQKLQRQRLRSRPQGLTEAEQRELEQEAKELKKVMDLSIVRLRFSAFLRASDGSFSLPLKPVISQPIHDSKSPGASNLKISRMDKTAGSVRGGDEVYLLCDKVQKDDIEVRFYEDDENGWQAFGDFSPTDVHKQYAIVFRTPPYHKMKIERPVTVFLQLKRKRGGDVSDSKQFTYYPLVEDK

[1] = biological target: RELA (p65) subunit of heterodimer;p50 subunit (Homo sapiens;Homo sapiens, UniProt Q04206;P19838 1-307;7-356)
[2] = biological target: RELA (p65) subunit of heterodimer;p52 subunit (Homo sapiens;Homo sapiens, UniProt Q04206;Q00653 1-307;4-332)
RELB subunit;p50 subunit = RELB subunit;p50 subunit (Homo sapiens;Homo sapiens, UniProt Q01201;P19838 120-401;7-356)
RELB subunit;p52 subunit = biological target: T2, RELB subunit;p52 subunit (Homo sapiens;Homo sapiens, UniProt Q01201;Q00653 120-401;4-332)
T2 sequence 1: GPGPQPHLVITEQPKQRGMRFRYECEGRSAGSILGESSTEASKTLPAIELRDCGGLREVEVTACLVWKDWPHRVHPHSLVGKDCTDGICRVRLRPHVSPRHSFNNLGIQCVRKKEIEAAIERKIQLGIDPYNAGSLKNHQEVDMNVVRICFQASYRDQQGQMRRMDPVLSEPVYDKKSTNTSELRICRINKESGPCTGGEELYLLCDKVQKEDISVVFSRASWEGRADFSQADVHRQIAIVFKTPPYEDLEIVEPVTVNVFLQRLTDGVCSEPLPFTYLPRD
T2 sequence 2: T1 sequence

[3] = biological target: C-Rel subunit;p50 subunit (Homo sapiens;Homo sapiens, UniProt Q04864;P19838 1-285;7-356)
[4] = biological target: T3, C-Rel subunit;p52 subunit (Homo sapiens;Homo sapiens, UniProt Q04864;Q00653 1-285;4-332)
T3 sequence 1: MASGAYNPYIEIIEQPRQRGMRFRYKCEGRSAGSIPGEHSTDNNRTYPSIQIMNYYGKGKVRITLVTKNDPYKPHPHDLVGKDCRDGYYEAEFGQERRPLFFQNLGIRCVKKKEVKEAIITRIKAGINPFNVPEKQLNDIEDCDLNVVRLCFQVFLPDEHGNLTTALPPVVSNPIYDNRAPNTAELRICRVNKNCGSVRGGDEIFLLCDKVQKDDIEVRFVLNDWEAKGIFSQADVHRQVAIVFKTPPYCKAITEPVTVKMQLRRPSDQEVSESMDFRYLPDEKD
T3 sequence 2: T1 sequence

p50p50 homodimer, sequence (P19838 7-356): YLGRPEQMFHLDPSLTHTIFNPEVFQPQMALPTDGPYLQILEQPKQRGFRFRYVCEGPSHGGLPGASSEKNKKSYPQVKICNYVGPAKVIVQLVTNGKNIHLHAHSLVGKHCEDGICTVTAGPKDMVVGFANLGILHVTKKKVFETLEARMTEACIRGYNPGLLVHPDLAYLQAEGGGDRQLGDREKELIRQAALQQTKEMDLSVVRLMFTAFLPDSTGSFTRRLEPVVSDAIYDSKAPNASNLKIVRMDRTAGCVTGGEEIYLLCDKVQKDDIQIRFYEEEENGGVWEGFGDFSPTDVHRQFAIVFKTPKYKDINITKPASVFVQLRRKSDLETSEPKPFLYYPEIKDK
RELA (p65) subunit of heterodimer;p50 subunit, sequence (Q04206 1-307, chain 1 of 2): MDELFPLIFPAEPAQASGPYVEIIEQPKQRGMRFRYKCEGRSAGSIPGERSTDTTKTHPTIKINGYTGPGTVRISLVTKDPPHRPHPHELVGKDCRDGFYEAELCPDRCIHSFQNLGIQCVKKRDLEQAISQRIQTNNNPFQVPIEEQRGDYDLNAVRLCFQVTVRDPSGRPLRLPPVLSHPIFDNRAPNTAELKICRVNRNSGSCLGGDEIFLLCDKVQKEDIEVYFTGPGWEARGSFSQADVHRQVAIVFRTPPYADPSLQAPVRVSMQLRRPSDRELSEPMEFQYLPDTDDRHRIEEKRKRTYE
RELA (p65) subunit of heterodimer;p50 subunit, sequence (P19838 7-356, chain 2 of 2): as the sequence (P19838 7-356) above
RELARELA (p65 homodimer), sequence (Q04206 1-307): as the sequence (Q04206 1-307, chain 1 of 2) above

Row | Sequence | binding signal (RELARELA (p65 homodimer)) [z-score] | binding signal (p50p50 homodimer) [z-score] | binding signal (p52p52 homodimer) [z-score] | binding signal [1] [z-score] | binding signal [2] [z-score] | binding signal (RELB subunit;p50 subunit) [z-score] | binding signal (RELB subunit;p52 subunit) [z-score] | binding signal [3] [z-score] | binding signal [4] [z-score]
1 | CAAAGGCCCCC | -1.53 | 0.336 | 0.0392 | 0.041 | 0.0834 | 0.123 | 0.14 | -0.0908 | 0.0137
2 | AGATGTTCCCT | 0.238 | 0.414 | 0.229 | 0.235 | -0.0295 | 0.0779 | -0.091 | 0.0801 | -0.204
3 | CGGTTCCCCCC | 0.357 | 1.52 | 1.57 | 2.24 | 1.89 | 2.3 | 2.23 | 1.85 | 1.73
4 | AAGTGATTCCT | -0.0511 | -0.869 | -0.482 | -0.602 | -0.719 | -0.843 | -0.976 | -0.572 | -0.598
5 | AAGTGGGCCCT | -0.584 | -0.904 | -0.603 | -0.886 | -0.714 | -0.762 | -0.527 | -1.25 | -0.634
6 | AAAAGCGTCCC | 0.0306 | 0.282 | 0.41 | 0.21 | 0.286 | 0.48 | 0.821 | 0.207 | 0.0784
7 | GAGTTCTTCCT | -0.0672 | -1.52 | -0.678 | -0.535 | -0.734 | -0.845 | -0.72 | -0.764 | -0.548
8 | AAGGTAGCCCC | -0.468 | 0.424 | 0.109 | -0.162 | 0 | 0.152 | 0.184 | 0.249 | 0.217
9 | CAGAGTATCCT | -0.548 | -1.79 | -0.651 | -0.987 | -1 | -1.11 | -0.991 | -1.45 | -1
10 | CAGTACCCCCC | -0.045 | 1.15 | 0.733 | 0.954 | 0.96 | 0.927 | 1.16 | 0.886 | 0.823
11 | AGATACATCCC | -0.0343 | -0.79 | -0.47 | -0.557 | -0.673 | -0.73 | -0.746 | -0.981 | -0.677
12 | AAATGCCCCCC | 0.508 | 1.24 | 0.957 | 1.43 | 1.32 | 1.4 | 1.57 | 1.28 | 0.954
13 | AGGTTCATCCC | -0.622 | -0.302 | -0.0688 | -0.431 | -0.313 | -0.476 | -0.362 | -0.498 | -0.243
14 | GAAATGACCCT | -0.43 | -0.328 | -0.304 | -0.247 | -0.11 | -0.287 | -0.38 | -0.632 | -0.223
15 | CAAAAATCCCC | 2.62 | 1.37 | 2.67 | 2.11 | 2.3 | 2.84 | 2.28 | 1.91 | 2.55
16 | GAAGGAGTCCT | -0.288 | -1.55 | -0.648 | -0.892 | -0.934 | -0.985 | -0.808 | -1.08 | -0.746
17 | CAAGGATTCCC | 1.01 | 0.585 | 0.314 | 0.704 | 0.382 | 0.457 | 0.419 | 0.93 | 0.576
18 | AAAAGCACCCC | -0.281 | 0.833 | 0.946 | 0.86 | 1.12 | 0.711 | 0.952 | 0.423 | 0.69
19 | AAGTGTGTCCT | -0.0699 | -1.1 | -0.57 | -0.888 | -0.62 | -0.808 | -0.709 | -0.908 | -0.763
20 | AGGGGAGTCCT | 0.691 | 0.962 | 1.64 | 0.872 | 1.1 | 0.907 | 0.881 | 0.64 | 0.78
21 | AGAGGCGTCCC | -0.0545 | -0.0189 | 0.07 | -0.193 | -0.01 | 0.139 | 0.267 | -0.234 | -0.17
22 | AAGGGCACCCC | -0.322 | -0.576 | -0.342 | -0.454 | -0.414 | -0.379 | -0.217 | -0.33 | -0.364
23 | CGAAAGGCCCT | -0.835 | -0.751 | -0.447 | -0.366 | -0.217 | -0.417 | -0.6 | -0.822 | -0.62
24 | CAGGTACCCCT | -0.0502 | 0.353 | 0.356 | 0.304 | 0.796 | 0.548 | 1.06 | 0.193 | 0.274
25 | AGGTGACTCCT | -0.642 | -0.518 | -0.228 | -0.661 | -0.704 | -0.778 | -0.791 | -0.985 | -0.779
26 | GAAGGTGCCCT | -0.528 | -0.946 | -0.486 | -0.722 | -0.698 | -0.821 | -0.597 | -1.15 | -0.907
27 | AAAGTCATCCC | -0.416 | -0.925 | -0.412 | -1.01 | -0.716 | -0.587 | -0.628 | -0.836 | -0.699
28 | CGGGAACTCCT | 1.67 | 0.314 | 0.181 | 0.357 | 0.17 | -0.0239 | 0.0296 | 0.188 | 0.424
29 | GGATAGTCCCT | 1 | 1.18 | 1.57 | 1.47 | 1.43 | 0.994 | 1.65 | 1.15 | 1.82

From PMC3218832
